From PubChem BioAssay (NCATS) come the findings set out here.

Results filed as inconclusive are left out. The source made the active and inactive calls. Calls follow the shape of the dose curve; as a rule, active = well fitted curve in the direction sought with a large enough effect; inconclusive = small, poorly fitted or top-dose-only effect, or another doubt; inactive = no such curve, though single readings can be large; an effect the other way counts as inactive or inconclusive.

The target of assay [1] is Aldehyde dehydrogenase, mitochondrial (Homo sapiens) (UniProt P05091). Kind of assay: qHTS for Inhibitors of the Aldehyde Dehydrogenase Family (ALDH2) Primary screen (AID 2061308). Also: nearly all actives have a fitted effect of over 55% in size. Also: potency is read from the fitted curve at half-maximal effect.
Assay [2] addresses Retinaldehyde dehydrogenase 3 (Homo sapiens) (UniProt P47895). Nature of the assay: qHTS for Inhibitors of the Aldehyde Dehydrogenase Family (ALDH1A3) Primary screen (AID 2061315).
The target of assay [3] is Aldehyde dehydrogenase 1A1 (Homo sapiens) (UniProt P00352). Nature of the assay: qHTS for Inhibitors of the Aldehyde Dehydrogenase Family (ALDH1A1) Confirmatory screens (AID 2061316). Also: nearly all actives have a fitted effect of over 65% in size. Also: potency is read from the fitted curve at half-maximal effect.

In the case of `O=C(OCC#CCSc1nnc(-c2ccc3ccccc3c2)o1)c1cccs1`, the Potency entry in assay [1] and in assay [2] was “inactive” throughout.

`COc1ccc(CC(=O)Nc2ccc(S(=O)(=O)Nc3cc(C)on3)cc2)cc1OC`: the Potency entry in assay [1] and in assay [2] was “inactive” each time.

Regarding `CCOC(=O)Nc1sc2c(c1C(N)=O)CCCC2`, the Potency result in assay [1] and in assay [2] was “inactive” in each case.

With `Cc1ccc(S(=O)(=O)Nc2ccccc2CNc2nc(-c3ccccc3)cs2)cc1`, the Potency result in assay [1] and in assay [2] was “inactive” throughout.

As to `c1nc(NC[C@@H]2CCCO2)c2cc(-c3ccc4c(c3)OCO4)ccc2n1`, the Potency entry in assay [1] and in assay [2] was “inactive” in each case. For the same molecule, in assay [3], the Potency is 20.1 µM (active).

On to `CC(C)(C)N[S+](=O)([O-])c1cccc(-c2nnc(SCC(=O)Nc3ccc(C(=O)O)cc3)n2-c2ccccc2)c1`, for which the Potency entry in assay [1] and in assay [2] was “inactive” each time.

In the case of `CC(=O)NC(c1cc(F)c2cccnc2c1O)C(C)C` (configuration not stated), the Potency result in assay [1] and in assay [2] was “inactive” each time.

On to `Cc1cc(C=CC#N)cc(C)c1Nc1nc(Nc2ccc3c(c2)OCO3)c2[nH]cnc2n1`, for which the Potency entry in assay [1] and in assay [2] was “inactive” throughout.

`Cc1cnc(-c2ccccc2C(C)C)nc1NCc1ccc(C(N)=O)cc1`: the Potency entry in assay [1] and in assay [2] was “inactive” in each case.

Consider `O=C1Nc2cc(Cl)ccc2Nc2cscc21`, for which the Potency is 14.1 µM (active) in assay [1] and 7.12 µM (active) in assay [3]. In addition, the Potency result in assay [2] is “inactive”.

For the molecule `Cc1ccc(CNc2ncnc3ccc(-c4sc(C)nc4C)cc23)o1`, the Potency entry in assay [1] and in assay [2] was “inactive” in each case. Moreover, in assay [3], the Potency was 15.9 µM (active).

Regarding `O=C(O)c1ccc2c(c1)C(=O)N([C@@H](Cc1ccc(O)cc1)C(=O)O)C2=O`, the Potency entry in assay [1] and in assay [2] was “inactive” throughout.

For `Cc1ccc(S(=O)(=O)Nc2cccc(C(=O)Nc3nc(-c4ccc(Cl)cc4)cs3)c2)cc1`, the Potency result in assay [1] and in assay [2] was “inactive” each time.

Turning to `O=C([C@H](Cc1ccc(O[S+](=O)([O-])c2ccccn2)cc1)N[S+](=O)([O-])c1cccc2cnccc12)N1CCN(c2ccccc2)CC1`, the Potency result in assay [1] and in assay [2] was “inactive” each time. In assay [3], the Potency is 7.98 µM (active).

Turning to `O=C1Nc2ccccc2/C1=C/c1cc(Cl)c(O)c(Cl)c1`, the Potency entry in assay [1] and in assay [2] was “inactive” in each case. In assay [3], the Potency was 17.9 µM (active).

As for `COC(=O)c1ccccc1-c1ccc(/C=c2\sc3nc4cc(Br)cnc4n3c2=O)o1`, the Potency result in assay [1] and in assay [2] was “inactive” throughout. The Potency in assay [3] was 11.3 µM (active).

For `O=C1Nc2ccccc2C12CC2c1cc(Cl)c(O)c(Cl)c1` (configuration not stated), the Potency entry in assay [1], in assay [2] and in assay [3] was “inactive” throughout.

Take `Cc1ccc(OCCn2c(CCNC(=O)Cc3cc(F)ccc3F)nc3ccccc32)cc1`: the Potency entry in assay [1] and in assay [2] was “inactive” in each case.

As to `Cc1cn([C@H]2C[C@H](N[S+](=O)([O-])Cc3ccccc3)[C@@H](CO)O2)c(=O)[nH]c1=O`, the Potency entry in assay [1] and in assay [2] was “inactive” in each case.

Regarding `O=C1c2ccccc2C(=O)N1c1cccc2cnccc12`, the Potency entry in assay [1] and in assay [2] was “inactive” in each case.

In the case of `Nc1scc2c(C(=O)O)nn(-c3ccccc3)c(=O)c12`, the Potency result in assay [1] and in assay [2] was “inactive” in each case. In assay [3], the Potency was 5.04 µM (active).

Consider `COc1ccc(C(=O)O[C@H]2C=COC=C3C=C4C(=O)N(C)C(=S)C(=O)N4[C@@H]32)cc1Oc1cc(C=O)ccc1O`, for which the Potency result in assay [1] and in assay [2] was “inactive” throughout.

With `CCCCNc1nc(C)nc2c1nc(-c1ccccc1)n2CCCCN(CC)CC`, the Potency result in assay [1] and in assay [2] was “inactive” in each case.

Regarding `CC(=O)Nc1ccc(NC(=S)NC(=O)c2ccc(C(C)(C)C)cc2)cc1`, the Potency entry in assay [1] and in assay [2] was “inactive” each time.

Consider `CC1(C)CC[C@]2(C(=O)O)CC[C@]3(C)C(=CCC4[C@@]5(C)C[C@@H](O)[C@H](O)C(C)(C)C5CC[C@]43C)C2C1` (some centres not stated), for which the Potency result in assay [1] and in assay [2] was “inactive” each time.

For the molecule `Cc1ccc(-c2ccc(=O)n(CC(=O)N(C)[C@H](C)c3ccccc3)n2)cc1`, the Potency result in assay [1] and in assay [2] was “inactive” in each case.

In the case of `Cc1cc2c(s1)c1cnn(Cc3c(F)ccc(F)c3F)c(=O)c1n2C`, the Potency entry in assay [1] and in assay [2] was “inactive” in each case.

For the molecule `COc1ccc(S(=O)(=O)Nc2cnccc2C(=O)Nc2nc(-c3ccccc3)cs2)cc1`, the Potency entry in assay [1] and in assay [2] was “inactive” each time.

Consider `CN(C)c1cccc(N2CCN(c3nn4c(=O)c5ccccc5nc4s3)CC2)c1`, for which the Potency entry in assay [1] and in assay [2] was “inactive” throughout. The Potency in assay [3] was 10.1 µM (active).

Turning to `COc1ccc(S(=O)(=O)N2CCN(C(=O)C3COc4ccccc4O3)CC2)cc1` (configuration not stated), the Potency entry in assay [1] and in assay [2] was “inactive” in each case.

As for `Cc1ccc(-c2cc(C(=O)O)c3cccc(C)c3n2)cc1C`, the Potency result in assay [1] and in assay [2] was “inactive” each time.

As to `N#Cc1nc(Nc2cccc(C(F)(F)F)c2)nc(NC2CCCC2)n1`, the Potency result in assay [1] and in assay [2] was “inactive” throughout.

Regarding `Cc1cc(C)nc(NC(=S)N2CCN(c3cc(Cl)cc(Cl)n3)CC2)c1`, the Potency entry in assay [1] and in assay [2] was “inactive” each time. Besides, the Potency in assay [3] was 3.57 µM (active).

Consider `CC(C)(N)C(=O)Nc1ccc(Cl)cc1C(=O)c1ccc[nH]1`, for which the Potency result in assay [1] and in assay [2] was “inactive” each time.

Consider `Fc1ccc(Nc2nc(-c3ccnc(C(F)(F)F)c3)nc3ccccc23)cc1F`, for which the Potency entry in assay [1] and in assay [2] was “inactive” each time.

For `Cc1cc(N[S+](=O)([O-])c2ccc(NC(=O)Cc3ccc4c(c3)CCCC4)cc2)no1`, the Potency result in assay [1] and in assay [2] was “inactive” in each case.
